# High-throughput results (PubChem)
# This is a sample that favours compounds with a hit; in the whole collection about 5.7% have one here.
# DRD3 agonist: activates the human D3 dopamine receptor; D3R DiscoveRx beta-arrestin cells, luminescence, 90 min; max activation, %; AID 652048; 410,000 tested, 0.58% active; P35462; in the data active means max activation above about 30%; further: 0% is about no effect
#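 Agonist-mode cell screen: cells plated at 1500/well and incubated overnight at 37 °C, then exposed to library compounds for 90 min at 37 °C. Detection reagent was added for 30–60 min at room temperature, and luminescence was read.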
# HEK293 tox: cytotoxic in the GLP-1 receptor inverse agonist counter-screen; HEK293 cAMP-luciferase reporter cells, luminescence, 24 h; Potency, µM (top dose mostly 38.3 µM), for inactives: at the highest dose activity change, negative = inhibition, most hits filed as inhibitors; 410,000 tested, 0.13% active;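 further: loss of luciferase light is scored as toxicity; potency means the concentration at half of the fitted maximal effect; on the % scale 0 is the no-effect control and ±100 the full control effect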
#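 Step one: seed cells (200 cells/uL, DMEM with 10% Nu serum, 1% pen-strep). Step two: 12-hour incubation at 37 deg C. Step three: pin 23 nL compound, incubate 24 hr. Step four: add luciferase reagent, read luminescence 12 min later.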
# D3 antag: blocks the human D3 dopamine receptor | D3R cells, DiscoveRx beta-arrestin luminescence, antagonist mode; active compounds read low | max response, negative = inhibition, % | 360,000 tested, 2.5% active | P35462; in the data active means max response below about -50%; inconclusive means no clear call, values can overlap the other calls; further: on the % scale 0 is the no-effect control and ±100 the full control effect
#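 Cells plated overnight at 1500 cells/well, then exposed to library compounds with dopamine controls for 90 minutes at 37 degrees C. DiscoveRx reagent added for 30–60 minutes at room temperature; luminescence read, quantitative HTS format.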
# ClpP mod: qHTS Assay for Activators of ClpP; ATP-dependent Clp protease proteolytic subunit (Bacillus subtilis (strain 168)), P80244; purified B. subtilis ClpP, FRET peptide cleavage, 20 min; Potency, µM (highest dose often 57.5 µM), for the others: top-dose activity change, negative = active; 340,000 tested, 1.9% active; AID 651965, 2013; active means well fitted falling curve with a large enough effect; inconclusive means small, poorly fitted or top-dose-only effect; inactive means no such curve, though single readings can be large or run the other way; further: potency means the concentration at half of the fitted maximal effect; the source files actives as falling curves though it sought activators and does not explain the sign; nearly all actives have a fitted effect of over 65% in size
#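 FRET quenching reversal measured ClpP activation: 10 microg/mL B. subtilis ClpP at pH 8 with the FRET-FV decapeptide, read at 430 nm after 320 nm excitation. The 20-min minus 0-min signal was scaled between DMSO/no-enzyme wells and ADEP (5.8 microM final).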
# GLP-1R inv ag: acts as inverse agonist at human GLP-1 receptor; AID 624417; 410,000 tested, 1.6% active; Potency, µM (series often up to 38.3 µM), for the others: at the highest dose activity change, negative = inhibition, hits mostly inhibitors; P43220; HEK293 GLP-1R CRE-luciferase, luminescence, 24 h; GLP-1R form is constitutively active; further: potency means the concentration at half of the fitted maximal effect; on the % scale 0 is the no-effect control and ±100 the full control effect; nearly all actives have a fitted effect of over 55% in size
#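 Constitutively active GLP-1R drives a cAMP-responsive luciferase in stably transfected HEK293 cells; test compounds are added after overnight (12 h) attachment and left 24 hr, and signal loss in luminescence marks inhibition.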
# GLP-1R agonist: activates the human GLP-1 receptor | P43220 | HEK293 GLP-1R CRE-luciferase, luminescence, 4-6 h; cells express a hypersensitive GLP-1R form | 380,000 tested, 0.007% active | Potency, µM (highest dose often 45.6 µM), inactives show at the top dose activation, actives largely listed as activators; further: potency means the concentration at half of the fitted maximal effect; % of control where 0% means no effect
# The depositor's hits bear a star; ? = inconclusive; · = no result shown. Unless noted, the call rests on the fitted dose curve; in most records, active means well fitted curve in the direction sought with a large enough effect; inconclusive means small, poorly fitted or top-dose-only effect, or another doubt; inactive means no such curve, though single readings can be large; an effect the other way counts as inactive or inconclusive.
SMILES,DRD3 agonist,HEK293 tox,D3 antag,ClpP mod,GLP-1R inv ag,GLP-1R agonist
COc1ccc2c(CNCc3cccs3)c(C(=O)O)n(Cc3ccccc3F)c2c1,-20.3,-4.8%,·,-15.9%,-31.9%,·
COc1cnc(-c2ccccn2)nc1Oc1ccc(Cl)cc1,-5.0,?,-73.1*,-1.0%,0.0%,12.7%
O=C1/C(=C/N(C(=O)c2ccco2)c2ccc(Br)cc2)Sc2ccccc21,-10.2,8.3%,-14.9,-2.3%,?,-17.5%
COc1ccccc1CCNC(=O)C1CCN(c2nnc(C)c3c(C)n(-c4ccc(C)cc4)nc23)CC1,17.5,7.7%,-70.2*,0.7%,0.5%,-2.4%
CCn1c(=O)c(-c2nc3ccccc3[nH]2)c(O)c2ccccc21,-36.7,3.1%,-86.3*,·,16.8%,9.6%
Cc1cccc(C(=O)N2CCC(=O)N([C@H](COCc3cccc(C(F)(F)F)c3)Cc3ccccc3)CC2)c1,2.8,?,13.8,1.7%,11.2µM*,0.2%
COc1ccc(CN2C(=O)C(C)Nc3ncnc(N4CCN(c5ccccn5)CC4)c32)cc1 (stereo not given),-58.0,-3.4%,-148.7*,-9.6%,?,-3.2%
Clc1cccc(CN2CCN(Cc3ccco3)CC2)c1,-41.4,-4.4%,-65.7*,-2.9%,?,2.8%
CC(=O)c1cc(CC=C(C)C)c(O)cc1O,-0.5,22.3%,-5.2,1.9%,-29.7%,0.4%
COC(=O)Cc1cc(=O)n2[nH]c(C)nc2n1,-2.7,8.3%,1.8,-0.9%,5.3%,4.3%
COc1ccc(N(CC(=O)Nc2cccc(Cl)c2C)S(=O)(=O)c2c(C)nn(C)c2C)cc1,1.9,0.3%,·,0.7%,-0.2%,0.5%
CCOCCc1nn2c(=O)cc(COC(=O)c3ccccc3OC)nc2s1,1.4,-6.3%,·,-0.3%,3.8%,·
Cc1cccc(NS(=O)(=O)c2ccc(C3CCCCC3)cc2)n1,0.5,3.6%,19.2,22.4µM*,91.4%,27.8%
CN(c1cccc(NC(=O)CN(c2cccc(Cl)c2)S(=O)(=O)c2ccc(Cl)cc2)c1)S(C)(=O)=O,-5.8,27.0%,-12.4,-3.4%,7.94µM*,2.8%
O=C(c1ccccc1)C1CCN(C(=O)c2cccs2)CC1,3.6,-3.5%,4.1,·,-7.4%,7.6%
CN(CC(=O)N1CCCc2c1c(=O)oc1ccc(O)cc21)Cc1ccccc1,-10.8,-15.5%,-68.4*,-12.6%,5.3%,1.9%
COc1ccc(-c2cc(C)no2)cc1S(=O)(=O)N1CCCN(Cc2ccccc2Cl)C1,-10.0,-2.2%,-14.9,0.0%,8.91µM*,7.9%
CN1CCc2cc(O)c(O)cc2C(c2ccccc2)C1 (stereo not given),107.9*,0.5%,1.1,-0.7%,-17.0%,-4.5%
Cc1ccc(-n2c(-c3ccccc3)nsc2=NC#N)cc1,·,·,·,-1.1%,·,·
CC(C)NC(=O)C1CCN(c2nc3ccccc3nc2C(F)(F)F)CC1,2.9,1.7%,·,-4.6%,2.3%,·
COc1ccc(OC)c(-c2cc(C(=O)NCc3ccco3)no2)c1,-27.4,-0.2%,-54.1*,?,-2.3%,?
CN1CCC(=O)N([C@H](CSc2ccc(Br)cc2)Cc2ccccc2)CC1,-47.5,2.3%,-20.7,-5.4%,?,-2.9%
O=C(CCN1CCCCC1)c1ccc2c(c1)OCCO2,-33.3,0.5%,?,2.1%,5.4%,-1.8%
Nc1nc2c(nc(N3CCOCC3)n2COCCO)c(=O)[nH]1,·,·,·,1.4%,·,·
CC(C)(C)C(C(=O)NC1CCCC1)N1CCN(c2ncccc2C#N)CC1 (stereo not given),-3.7,-12.4%,?,-20.0%,-7.2%,·
SMILES,DRD3 agonist,HEK293 tox,D3 antag,ClpP mod,GLP-1R inv ag,GLP-1R agonist
COc1ccc(OC)c(-c2cc(C(=O)N3CCc4ccccc4C3)no2)c1,18.8,10.0%,22.9,25.1µM*,0.0%,?
Cc1ccc(NC(=O)Cn2c(=O)n(Cc3ccccc3)c(=O)c3c(C)c(C)sc32)c(C)c1,6.7,-0.2%,·,-0.1%,5.6%,·
Cc1sc2ncnc(N3CCC(C(=O)Nc4ccc(C#N)cc4)CC3)c2c1C,14.3,-3.2%,29.1,-1.8%,-2.5%,-3.9%
CCN(CC)S(=O)(=O)c1cccc(-c2nnc(SCc3nnc(-c4ccccc4)o3)n2C)c1,-1.8,-19.7%,-50.5*,-3.1%,-14.2%,-1.5%
C/C=C/c1cc(CN2CCN(c3ccccc3)CC2)c(O)c(OC)c1,-20.2,8.2%,-98.1*,-3.4%,?,4.0%
COc1ccc2sc(-c3ccc(SC)cc3)c(C#CCO)c2c1,62.0*,2.2%,112.0,4.3%,44.3%,28.2%
COc1cc(C(O)c2nc(/C=C/c3ccccc3)cs2)ccc1F (stereo not given),10.1,0.4%,4.7,-12.7%,?,3.7%
CCOC(=O)Cc1csc(NC(=O)c2csc3c2CCCC3)n1,1.6,-8.8%,-63.4*,-1.5%,-4.6%,4.8%
CCC(=O)N1c2ccccc2CC1C(=O)NCCCN1CCN(c2cccc(Cl)c2)CC1 (stereo not given),-24.3,-0.7%,·,-1.4%,-54.4%,·
COc1ccc(CNC(=O)c2cc3oc4ccccc4c3n2C)cc1OC,2.2,-10.3%,·,25.1µM*,?,·
CCn1c(=O)cc(OCC(=O)N2CCN(c3ccccc3OC)CC2)c2ccccc21,-3.7,-3.5%,·,-11.7%,-28.6%,11.4%
CC1CCCN(CC(=O)Nc2ccc(S(=O)(=O)N3C(C)CCCC3C)cc2)C1 (stereo not given),-1.8,-5.2%,-51.0*,1.7%,-28.9%,-0.4%
COc1ccc(C(CNC(=O)C(C)(C)Oc2ccc(Cl)cc2)N2CCCC2)cc1 (stereo not given),-4.3,-15.9%,-114.3*,-3.9%,?,24.2%
CC1(Oc2cccc(F)c2)CCN(Cc2ccc(-c3ccccc3)o2)C1 (stereo not given),-19.2,4.3%,?,-9.2%,?,-2.0%
CCc1nc2c(OCc3ccc(C(F)(F)F)cc3)cccn2c1N(C)C(=O)c1ccc(C)cc1,-14.3,-13.1%,-65.8*,1.3%,?,-1.6%
C=CC[C@@H](CC(=O)N[C@@H](CO)Cc1ccccc1)C(=O)NC[C@@H](OC(=O)[C@@H](CC=C)Cc1ccc(F)cc1)c1ccccc1,5.1,-0.5%,2.4,1.7%,-4.7%,-4.0%
COc1ccc(N2CCN(C(=O)Cc3cccs3)CC2)cc1,0.5,-3.1%,4.6,-4.3%,2.9%,0.2%
COc1ccccc1C(=O)NC1CC2CCCC(C1)N2Cc1ccccc1 (stereo not given),3.7,-0.5%,-111.6*,0.5%,5.4%,-3.1%
